In PMC7862700, “An all-to-all approach to the identification of sequence-specific readers for epigenetic DNA modifications on cytosine”:

Legend:
Assay in all cases: DAPPL (digital affinity profiling via proximity ligation, sequencing); 10 mM Tris-HCl pH 7.5, 50 mM NaCl, 1 mM DTT, 4% glycerol, room temperature, 30 min; GST-TFs on glutathione beads, 16-mer random dsDNA library, 0.1% formaldehyde crosslink after washing; high values mean tight binding
Conditions in all cases: protein: recombinant; tags: N-terminal GST; dsDNA, one strand shown
FLI1 = molecular target: T1, FLI1 (Homo sapiens, UniProt Q01543 1-452)
T1 sequence: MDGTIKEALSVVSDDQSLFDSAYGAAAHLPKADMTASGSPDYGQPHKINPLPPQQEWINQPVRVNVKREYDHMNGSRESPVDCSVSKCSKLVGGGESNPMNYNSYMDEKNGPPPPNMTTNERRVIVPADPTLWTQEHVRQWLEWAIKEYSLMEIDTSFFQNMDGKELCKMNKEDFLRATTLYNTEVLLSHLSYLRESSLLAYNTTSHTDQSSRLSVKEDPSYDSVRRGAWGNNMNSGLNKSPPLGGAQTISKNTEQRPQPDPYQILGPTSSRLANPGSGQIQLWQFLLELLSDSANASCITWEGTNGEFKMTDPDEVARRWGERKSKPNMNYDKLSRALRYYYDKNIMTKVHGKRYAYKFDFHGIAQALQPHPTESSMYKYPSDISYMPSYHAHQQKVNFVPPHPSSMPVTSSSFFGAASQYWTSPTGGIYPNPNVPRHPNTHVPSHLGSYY
How it was run: (§1)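 Human transcription factors fused to GST were expressed in yeast, captured on glutathione beads, given DNA barcodes and pooled with a GST-only negative control. Pools were incubated with 200 nmole of a 16-mer random double-stranded DNA library in Tris/NaCl/DTT/glycerol buffer at room temperature for 30 min. They were then washed, crosslinked with 0.1% formaldehyde, proximity-ligated (BsaI/T4 ligase, 1 h, 37 °C), PCR-amplified and sequenced on an Illumina NextSeq500. Binding signal is each 6-mer's read frequency for a factor divided by its frequency for the GST control.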

ELK1 = molecular target: T2, ELK1 (Homo sapiens, UniProt P19419 1-428)
T2 sequence: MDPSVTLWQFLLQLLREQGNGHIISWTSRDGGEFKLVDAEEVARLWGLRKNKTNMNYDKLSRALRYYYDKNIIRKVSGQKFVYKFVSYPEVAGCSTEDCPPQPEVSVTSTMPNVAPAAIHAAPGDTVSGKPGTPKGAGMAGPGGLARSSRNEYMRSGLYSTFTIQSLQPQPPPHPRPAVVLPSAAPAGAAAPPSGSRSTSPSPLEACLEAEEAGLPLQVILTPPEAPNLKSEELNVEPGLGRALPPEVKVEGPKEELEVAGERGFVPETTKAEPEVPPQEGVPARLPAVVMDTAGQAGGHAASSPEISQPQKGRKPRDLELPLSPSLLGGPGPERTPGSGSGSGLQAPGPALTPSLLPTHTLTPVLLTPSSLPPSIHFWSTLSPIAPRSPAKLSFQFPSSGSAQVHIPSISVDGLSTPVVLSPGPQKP
How it was run: as §1

GABPA = molecular target: T3, GABPA (Homo sapiens, UniProt Q06546 1-454)
T3 sequence: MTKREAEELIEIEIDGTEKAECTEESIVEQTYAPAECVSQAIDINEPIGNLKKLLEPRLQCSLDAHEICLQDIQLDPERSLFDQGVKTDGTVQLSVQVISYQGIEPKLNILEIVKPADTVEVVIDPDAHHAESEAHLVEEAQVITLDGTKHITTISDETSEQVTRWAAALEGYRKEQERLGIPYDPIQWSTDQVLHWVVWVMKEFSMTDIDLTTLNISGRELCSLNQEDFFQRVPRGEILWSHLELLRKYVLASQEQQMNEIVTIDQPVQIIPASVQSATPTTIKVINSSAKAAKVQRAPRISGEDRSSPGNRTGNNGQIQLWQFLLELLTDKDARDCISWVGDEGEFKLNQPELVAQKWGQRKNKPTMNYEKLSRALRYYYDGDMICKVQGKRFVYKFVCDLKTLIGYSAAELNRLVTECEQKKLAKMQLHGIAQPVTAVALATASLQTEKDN
How it was run: as §1

ERG = molecular target: T4, ERG (Homo sapiens, UniProt P11308 1-479)
T4 sequence: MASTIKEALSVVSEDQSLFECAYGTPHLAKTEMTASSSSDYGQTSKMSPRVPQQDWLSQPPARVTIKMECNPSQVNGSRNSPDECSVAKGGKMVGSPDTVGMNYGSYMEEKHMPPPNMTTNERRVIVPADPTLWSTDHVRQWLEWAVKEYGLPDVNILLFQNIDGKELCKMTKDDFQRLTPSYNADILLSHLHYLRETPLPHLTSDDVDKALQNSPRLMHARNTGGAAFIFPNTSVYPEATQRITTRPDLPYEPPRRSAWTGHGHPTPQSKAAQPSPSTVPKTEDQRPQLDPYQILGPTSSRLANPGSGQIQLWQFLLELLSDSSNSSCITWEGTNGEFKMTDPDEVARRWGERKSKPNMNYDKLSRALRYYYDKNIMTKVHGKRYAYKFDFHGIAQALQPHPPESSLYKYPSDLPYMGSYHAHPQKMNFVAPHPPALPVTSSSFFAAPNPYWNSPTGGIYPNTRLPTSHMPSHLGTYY
How it was run: as §1

ELF1 = ELF1 (Homo sapiens, UniProt P32519 1-619)
Chain of ELF1 (P32519 whole entry): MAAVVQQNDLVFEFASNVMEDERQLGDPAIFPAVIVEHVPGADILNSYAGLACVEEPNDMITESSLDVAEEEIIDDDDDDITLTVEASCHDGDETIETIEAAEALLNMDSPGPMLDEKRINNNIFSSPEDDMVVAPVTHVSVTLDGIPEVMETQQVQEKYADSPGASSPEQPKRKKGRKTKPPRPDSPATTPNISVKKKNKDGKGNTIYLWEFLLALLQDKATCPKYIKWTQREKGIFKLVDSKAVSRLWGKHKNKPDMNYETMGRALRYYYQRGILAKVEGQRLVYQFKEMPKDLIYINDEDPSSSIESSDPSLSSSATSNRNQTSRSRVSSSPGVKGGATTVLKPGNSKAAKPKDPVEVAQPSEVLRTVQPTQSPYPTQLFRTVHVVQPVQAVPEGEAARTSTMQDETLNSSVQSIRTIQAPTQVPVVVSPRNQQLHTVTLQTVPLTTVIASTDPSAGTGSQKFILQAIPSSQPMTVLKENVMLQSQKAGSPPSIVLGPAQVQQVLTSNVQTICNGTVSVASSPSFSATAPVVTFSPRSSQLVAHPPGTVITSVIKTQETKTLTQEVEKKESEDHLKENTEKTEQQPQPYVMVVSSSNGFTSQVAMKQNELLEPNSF
How it was run: as §1

EHF = molecular target: T5, EHF (Homo sapiens, UniProt Q9NZC4 1-300)
T5 sequence: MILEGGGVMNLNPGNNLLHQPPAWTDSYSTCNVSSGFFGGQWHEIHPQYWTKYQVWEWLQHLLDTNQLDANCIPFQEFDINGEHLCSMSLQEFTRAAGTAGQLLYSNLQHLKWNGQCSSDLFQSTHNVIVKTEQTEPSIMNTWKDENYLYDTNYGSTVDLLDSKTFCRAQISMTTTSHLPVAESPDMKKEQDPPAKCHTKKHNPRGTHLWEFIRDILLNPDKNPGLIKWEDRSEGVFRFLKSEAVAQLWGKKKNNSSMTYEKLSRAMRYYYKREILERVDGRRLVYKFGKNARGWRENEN
How it was run: as §1

SPIB = SPIB (Homo sapiens, UniProt Q01892 1-262)
Chain of SPIB (Q01892 whole entry): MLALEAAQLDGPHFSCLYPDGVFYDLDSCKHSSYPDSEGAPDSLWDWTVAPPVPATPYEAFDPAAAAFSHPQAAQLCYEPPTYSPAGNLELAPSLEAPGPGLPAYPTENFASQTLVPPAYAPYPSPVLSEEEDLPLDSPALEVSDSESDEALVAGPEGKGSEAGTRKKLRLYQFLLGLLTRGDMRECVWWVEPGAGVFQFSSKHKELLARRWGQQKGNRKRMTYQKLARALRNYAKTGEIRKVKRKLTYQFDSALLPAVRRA
How it was run: as §1

ELK3 = molecular target: T6, ELK3 (Homo sapiens, UniProt P41970 1-407)
T6 sequence: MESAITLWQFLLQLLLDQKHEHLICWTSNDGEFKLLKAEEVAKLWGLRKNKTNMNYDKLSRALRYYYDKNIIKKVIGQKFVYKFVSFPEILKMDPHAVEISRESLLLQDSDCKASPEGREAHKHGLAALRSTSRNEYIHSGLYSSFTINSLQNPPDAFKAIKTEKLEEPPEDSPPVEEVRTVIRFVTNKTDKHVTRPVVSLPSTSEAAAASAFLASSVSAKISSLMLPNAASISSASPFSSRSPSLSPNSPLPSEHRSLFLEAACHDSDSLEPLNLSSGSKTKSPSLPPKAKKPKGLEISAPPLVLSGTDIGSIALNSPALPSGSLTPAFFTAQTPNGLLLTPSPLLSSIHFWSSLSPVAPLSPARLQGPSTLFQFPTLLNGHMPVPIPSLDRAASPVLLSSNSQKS
How it was run: as §1

SPIC = molecular target: T7, SPIC (Homo sapiens, UniProt Q8N5J4 1-248)
T7 sequence: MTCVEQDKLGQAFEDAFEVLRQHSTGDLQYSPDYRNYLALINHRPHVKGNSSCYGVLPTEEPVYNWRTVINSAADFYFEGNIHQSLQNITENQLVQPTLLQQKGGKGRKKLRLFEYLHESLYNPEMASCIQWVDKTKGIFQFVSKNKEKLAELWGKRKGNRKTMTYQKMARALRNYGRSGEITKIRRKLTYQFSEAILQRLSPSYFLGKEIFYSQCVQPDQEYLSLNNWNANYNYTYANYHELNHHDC
How it was run: as §1

ELF4 = ELF4 (Homo sapiens, UniProt Q99607 1-663)
Chain of ELF4 (Q99607 whole entry): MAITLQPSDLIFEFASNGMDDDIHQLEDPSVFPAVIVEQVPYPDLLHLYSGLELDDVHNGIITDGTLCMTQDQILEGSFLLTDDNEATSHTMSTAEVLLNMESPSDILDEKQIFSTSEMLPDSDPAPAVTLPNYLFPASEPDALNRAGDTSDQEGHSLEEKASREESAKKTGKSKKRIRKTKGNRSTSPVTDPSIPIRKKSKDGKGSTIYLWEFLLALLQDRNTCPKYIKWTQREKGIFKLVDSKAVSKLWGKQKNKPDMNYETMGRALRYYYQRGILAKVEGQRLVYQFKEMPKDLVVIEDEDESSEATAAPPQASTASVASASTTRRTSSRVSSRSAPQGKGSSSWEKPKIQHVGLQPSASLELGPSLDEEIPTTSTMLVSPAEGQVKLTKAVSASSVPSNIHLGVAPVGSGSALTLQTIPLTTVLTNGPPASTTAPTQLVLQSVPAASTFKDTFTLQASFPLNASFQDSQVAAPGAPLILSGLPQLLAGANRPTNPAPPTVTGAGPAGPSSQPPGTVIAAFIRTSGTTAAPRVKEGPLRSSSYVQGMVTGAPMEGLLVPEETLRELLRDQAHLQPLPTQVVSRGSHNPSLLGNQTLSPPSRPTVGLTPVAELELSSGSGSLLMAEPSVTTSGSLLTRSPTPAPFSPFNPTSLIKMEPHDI
How it was run: as §1

In the case of GCTGGT, the binding signal (FLI1) is reported as 1.29 fold enrichment (6-mer frequency, TF over GST control), the binding signal (ELK1) is reported as 1.23 fold enrichment (6-mer frequency, TF over GST control) and the binding signal (GABPA) is reported as 1.15 fold enrichment (6-mer frequency, TF over GST control). For the same sequence, the binding signal (ERG) was 1.28 fold enrichment (6-mer frequency, TF over GST control), the binding signal (ELF1) was 1.04 fold enrichment (6-mer frequency, TF over GST control) and the binding signal (EHF) was 1.2 fold enrichment (6-mer frequency, TF over GST control). The binding signal (SPIB) was 1.18 fold enrichment (6-mer frequency, TF over GST control), the binding signal (ELK3) was 1.19 fold enrichment (6-mer frequency, TF over GST control) and the binding signal (SPIC) was 1.08 fold enrichment (6-mer frequency, TF over GST control). For the same sequence, the binding signal (ELF4) was 1.11 fold enrichment (6-mer frequency, TF over GST control).
